# Compounds with a hit are over-represented: about 28% of the library has one in this group of screens.
# CYP2C19 inh – inhibitors of human CYP2C19; CYP2C19 Supersomes, luciferin-H EGE luminescence, 30 min; 21% of 96,000 active; P33261; inhibition, % at 5 µM;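 active = CYP2C19 inhibition above a set limit at 5 µM in the primary screen, cut at about 50% in these data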;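 also: plate controls were negative control wells for no effect and 2.5 mM tranylcypromine positive control for full effect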
# Mac1 fbg enh – increases human CD11b/CD18 adhesion to fibrinogen; P05107+P11215; K562 CD11b/CD18 adhesion to fibrinogen, ATPlite luminescence; activation, % at 10 µM; 0.07% of 93,000 active; AID 1499;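 active = 10 µM primary screen giving 50% or more activity, confirmed by 40% or more on retest at that dose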
# Target sequence (P05107 whole entry, looked up, other chains not shown): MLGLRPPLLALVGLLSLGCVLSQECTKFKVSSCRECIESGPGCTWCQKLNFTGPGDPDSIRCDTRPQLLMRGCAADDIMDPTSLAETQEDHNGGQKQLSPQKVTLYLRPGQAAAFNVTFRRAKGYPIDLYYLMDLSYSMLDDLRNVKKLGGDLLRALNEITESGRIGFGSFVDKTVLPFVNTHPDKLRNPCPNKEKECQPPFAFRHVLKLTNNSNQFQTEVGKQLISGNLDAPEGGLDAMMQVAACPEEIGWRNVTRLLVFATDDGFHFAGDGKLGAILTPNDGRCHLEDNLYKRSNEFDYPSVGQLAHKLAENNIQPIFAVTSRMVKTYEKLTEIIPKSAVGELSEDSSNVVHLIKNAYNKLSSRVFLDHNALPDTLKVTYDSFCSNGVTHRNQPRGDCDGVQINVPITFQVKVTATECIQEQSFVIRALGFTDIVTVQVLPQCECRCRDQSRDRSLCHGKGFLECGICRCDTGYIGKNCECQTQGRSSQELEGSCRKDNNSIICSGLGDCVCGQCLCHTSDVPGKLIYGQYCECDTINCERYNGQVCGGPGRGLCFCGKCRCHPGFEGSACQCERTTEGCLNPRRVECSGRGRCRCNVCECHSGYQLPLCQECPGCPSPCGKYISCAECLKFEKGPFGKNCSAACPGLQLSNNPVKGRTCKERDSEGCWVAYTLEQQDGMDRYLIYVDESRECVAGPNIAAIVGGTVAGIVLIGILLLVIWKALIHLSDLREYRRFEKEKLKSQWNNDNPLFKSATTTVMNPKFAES
# CYP2C9 inh – inhibitors of human CYP2C9 | inhibition, % at 5 µM | AID 777 | 20% of 96,000 active | CYP2C9 Supersomes, luciferin-H conversion, luminescence | P11712;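 active = blocking of liver enzyme CYP2C9 beyond about 50% at 5 µM, limit read from the data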
# CYP2C19 activ – activators of human cytochrome P450 2C19 | P33261 | 96,000 tested, under 10 active | recombinant CYP2C19, luciferin-H EGE luminescence; active compounds read high; 0 = fully inhibited enzyme, 1 = untreated enzyme | activation factor at 5 µM | AID 1025;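 active = activation factor of at least 2 at 5 µM in the primary screen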;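 also: 0 = wells with 2.5 mM tranylcypromine and 1 = vehicle-only wells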
# CYP2C9 act – increases human cytochrome P450 2C9 activity. recombinant CYP2C9, luciferin-H conversion, luminescence; active compounds read high; factor 1 = untreated enzyme, 0 = blocked. activation factor at 5 µM. 1.4% of 96,000 active. AID 1024;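 active = activation factor of 2 or more for CYP2C9 at a 5 µM dose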;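 also: 0 = sulfaphenazole-blocked wells and 1 = vehicle-only wells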
# Mac1 fbg inh – inhibitors of human CD11b/CD18 binding to fibrinogen; P05107+P11215; K562 CD11b/CD18 adhesion to fibrinogen, ATPlite luminescence; Mn2+ added to activate the integrin; inhibition, % at 10 µM; 0.54% of 93,000 active; AID 1497;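 active = primary inhibition of 50% or more at 10 µM, then 40% or more on retest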
# An asterisk follows results filed as active; x = no result shown.
SMILES,CYP2C19 inh,Mac1 fbg enh,CYP2C9 inh,CYP2C19 activ,CYP2C9 act,Mac1 fbg inh
COc1ccc(OCc2nc3ccccc3[nH]2)cc1,49,-4,24,0.5,0.8,16
CC(=O)Nc1cccc(C(=O)/C=C/c2ccco2)c1,47,-5,-126,0.5,2.3*,7
CCOc1ccc(-c2nnc(-c3snc(-c4ccc(F)cc4)c3N=CN(C)C)o2)cc1,-6,34,-8,1.1,1.1,-12
Cc1cc(C(=O)NC(C)c2ccc3c(c2)OCO3)cs1 (stereo not given),90*,0,60*,0.1,0.4,2
COc1cccc(C(=O)N(Cc2ccc(N(C)C)cc2)C2CCS(=O)(=O)C2)c1 (stereo not given),23,-1,-6,0.8,1.1,2
Cc1ccccc1-n1c(C)nnc1SCC(=O)N1CC(=O)Nc2ccccc21,70*,-2,-15,0.3,1.1,1
O=C(c1ccc(Cl)cc1)c1oc2ccccc2c1CS(=O)(=O)c1ccccc1,40,-6,42,0.6,0.6,11
COc1cc(OC)c(C#N)c(S(=O)Cc2ccccc2)c1 (stereo not given),99*,1,-129,0,2.3*,1
O=C(CSCc1ccccc1)NNC(=S)Nc1cccc(Cl)c1Cl,10,-7,87*,0.9,0.1,63
CC/C(=C\C(=O)c1ccncc1)Nc1ccc(Br)cc1,99*,-4,89*,0,0.1,6
COc1ccc(N(CC(=O)Nc2ccccc2C(=O)NCc2ccco2)S(C)(=O)=O)cc1,36,1,84*,0.6,0.2,-22
Cc1cccc(NC2(C(F)(F)F)N=C(c3ccccc3)NC2=O)n1 (stereo not given),10,x,14,0.9,0.9,x
Cc1cc(C)c(S(=O)(=O)N(C)CC(N)=O)c(C)c1,-10,1,-38,1.1,1.4,x
O=C(CSc1ccc(Cl)cc1)Nc1ccccc1N1CCN(C(=O)c2ccccc2)CC1,10,-3,24,0.9,0.8,7
CC(=O)Nc1ccc(S(=O)(=O)n2nc(-c3ccc(C)cc3)nc2N)cc1,50*,0,-5,0.5,1.1,-3
CCN1CCN(Cc2cccc(Oc3ccccc3)c2)CC1,31,-1,-3,0.7,1,9
Cc1ccc(N(CC(=O)Nc2ccc(S(=O)(=O)N3CCOCC3)cc2)S(C)(=O)=O)cc1C,77*,0,98*,0.2,0,5
CCOC(=O)/N=C(/NC(=O)Nc1ccc(C(=O)OCC)cc1)OC,-1,4,3,1,1,-19
COc1ccc(CNC(=O)C2CCCN(S(=O)(=O)c3c(C)nn(C)c3C)C2)cc1 (stereo not given),19,0,6,0.8,0.9,0
OC1CN=C2C=CC=CN2C1 (stereo not given),-3,-3,8,1,0.9,-13
Cc1cc(C)nc(Sc2ncnc3c2oc2ccccc23)n1,58*,4,-25,0.4,1.3,-16
COCCN(C(=O)C1CC1)c1nnc(-c2cccc(C)c2)s1,72*,0,80*,0.3,0.2,12
Cc1nn(Cc2ccccc2Cl)c(C)c1NC(=O)c1noc2c1CCCCC2,-2,1,54*,1,0.5,0
CS(=O)(=O)N(CC(=O)Nc1cccnc1)c1ccc2c(c1)OCO2,58*,-4,-1,0.4,1,-39
O=C(CSc1nc(O)c(C2CCCCC2)c(=O)[nH]1)Nc1ccc(Cl)cc1,15,-1,66*,0.8,0.3,-7
SMILES,CYP2C19 inh,Mac1 fbg enh,CYP2C9 inh,CYP2C19 activ,CYP2C9 act,Mac1 fbg inh
O=S(=O)(Nc1nc2ccccc2nc1Nc1ccc2c(c1)OCCO2)c1cccs1,14,-3,93*,0.9,0.1,90*
Cc1ccc(-c2noc(CN3CCN(C(c4ccccc4)c4ccccc4)CC3)n2)cc1,1,2,22,1,0.8,2
CSc1nnc(-c2ccc(S(=O)(=O)N3CCCC3)cc2)n1C,16,-2,-6,0.8,1.1,-2
Cc1ccc2occ(CN3CCN(Cc4ccccc4)CC3)c(=O)c2c1,13,x,-18,0.9,1.2,x
CCOc1ccc(N(CC(=O)N2CC=C(c3ccccc3)CC2)S(=O)(=O)c2c(C)noc2C)cc1,64*,4,31,0.4,0.7,-6
N=c1c2c(-c3ccccc3)c(-c3ccccc3)n(Cc3ccco3)c2ncn1Cc1ccco1,66*,-8,83*,0.3,0.2,18
Cc1ccc(/C=N/NC(=O)CC(=O)NCc2cccnc2)cc1,x,-2,x,x,x,-10
COc1cccc2c(=O)n(CC(=O)N3CCCc4ccccc43)ccc12,87*,5,46,0.1,0.5,-9
COC(=O)CC1COc2ccccc2N1C(=O)c1cccc(Cl)c1 (stereo not given),63*,x,46,0.4,0.5,x
COc1cccc(NC(=O)c2nc3ncccn3n2)c1,-16,-1,-95,1.2,2*,-6
CC(C)C(NC(=O)c1ccco1)C(=O)NCC(c1ccco1)N1CCCCC1 (stereo not given),31,-4,30,0.7,0.7,-34
Cc1ccc(C2CC(c3ccccc3OC(F)F)Nc3ncnn32)cc1 (stereo not given),27,-2,8,0.7,0.9,-7
Cc1ccc(C2=CC(c3cccs3)n3nnnc3N2)cc1 (stereo not given),97*,-7,82*,0,0.2,23
Cc1c(Cl)c(C(=O)N2CCCc3ccccc32)nn1C,34,-2,-12,0.7,1.1,-3
Cc1ccc(SCCNC(=O)c2ccccc2)cc1,37,x,23,0.6,0.8,x
Cc1ccc2[nH]cc(CCNC(=O)Nc3ccccc3)c2c1,97*,1,54*,0,0.5,-28
O=C(CSc1nc2ccccc2[nH]1)N1CCN(c2ccccc2)CC1,50,-1,44,0.5,0.6,3
O=C(CSc1nnc(CNc2ccc(F)cc2)n1Cc1ccccc1)N1CCOCC1,-1,4,14,1,0.9,-9
COC(=O)c1ccc(COc2ccccc2/C=N/NS(=O)(=O)c2ccccc2)cc1,7,-3,23,0.9,0.8,0
N#Cc1ccc(-c2nnnn2-c2ccc3c(c2)OCO3)cc1,61*,0,27,0.4,0.7,-11
